Measurements published in the supplement of paper PMC8387472.
Where a name gives a salt, the structure may show the parent alone. ± gives the standard deviation of the averaged measurements.

test system: mESC LDLR-Dup GFP reporter (SpCas9 MH-deletion repair); assay: fraction of GFP+ cells relative to DMSO control (fold change); higher = more MH-deletion repair to in-frame LDLR (or more editing); conditions: 2 µM; 7 days post-transfection

Compound	fraction of GFP+ cells
CCN1CCN(CC(=O)Nc2ccc(-c3cccc4c(=O)cc(N5CCOCC5)oc34)c3sc4ccccc4c23)CC1	1.08 ± 0.16
S=P(N1CC1)(N1CC1)N1CC1 [Thiotepa]	0.905 ± 0.27
NC(=O)c1ccc2nc(-c3ccc(Oc4ccc(Cl)cc4)cc3)[nH]c2c1 [Chk 2 inhibitor II (BML-277)]	0.961 ± 0.26
CCc1c2c(nc3ccc(OC(=O)N4CCC(N5CCCCC5)CC4)cc13)-c1cc3c(c(=O)n1C2)COC(=O)[C@]3(O)CC [Irinotecan HCl Trihydrate]	0.463 ± 0.066
O=C(NC(NC(=S)Nc1ccc(F)c([N+](=O)[O-])c1)C(Cl)(Cl)Cl)C(c1ccccc1)c1ccccc1 (stereo not drawn)	0.561 ± 0.13
O=c1cc(N2CCOCC2)oc2c(-c3ccc4c(c3)OCCO4)csc12	0.48 ± 0.029
C[C@@H]1COCCN1c1cc(C2([S@](C)(=N)=O)CC2)nc(-c2cc[nH]c3nccc2-3)n1	0.429 ± 0.24
O=c1[nH]c(=O)n([C@H]2C[C@H](O)[C@@H](CO)O2)cc1C(F)(F)F [Trifluridine]	2.69
O=C(c1cccc(Cl)c1F)N1CCN(Cc2cccc(Nc3nccs3)n2)CC1	1.25 ± 0.38
COc1ccccc1-c1cc(Nc2cccc(CS(N)(=O)=O)c2)ncn1	1.17 ± 0.072
N#Cc1cnc(Nc2cc(NC[C@H]3CNCCO3)c(C(F)(F)F)cn2)cn1	1.18 ± 0.1
CCc1ccc(/C=C2/SC(=S)NC2=O)cc1	0.853 ± 0.25
Nc1[nH]cnc2ncnc1-2 [Adenine HCl]	1.31 ± 0.32
CC(=O)Nc1ccc(NC(=S)NC(=O)c2ccc(C(C)(C)C)cc2)cc1 [Tenovin-1]	0.623 ± 0.14
CNc1ccc([N+](=O)[O-])c(Nc2ccc3[nH]ncc3c2)n1	2.16 ± 0.36
O=C1Cc2c([nH]c3ccc(Br)cc23)-c2ccccc2N1 [Kenpaullone]	1.53 ± 0.057
O=C(Nc1ccccc1)c1cc([N+](=O)[O-])ccc1Cl	1.96 ± 0.34
S=c1[nH]cnc2nc[nH]c12 [Mercaptopurine (6-MP)]	2.22 ± 1.1
CC(=O)O/N=C1\C(=O)N(Cc2cc(Cl)ccc2Cl)c2ccc(Cl)cc21	1.21 ± 0.075

Compound	fraction of GFP+ cells
O=C(O)COc1ccc(Br)cc1C=C1SC(=S)N(Cc2cccnc2)C1=O [Skp2 inhibitor C1 (SKPin C1)]	0.783 ± 0.085
Nc1nc2[nH]cc(CCc3ccc(C(=O)N[C@@H](CCC(=O)O)C(=O)O)cc3)c2c(=O)[nH]1 [Pemetrexed]	1.53 ± 0.08
Cc1cc(C)nc(SCC(=O)Nc2ncc(Cc3cccc4ccccc34)s2)n1	1.15 ± 0.61
Cc1nc(N(C)C(=O)Cc2ccc(-c3ccccn3)cc2)sc1S(N)(=O)=O [Pritelivir (BAY 57-1293)]	1.01 ± 0.22
O=c1c(-c2ccc(O)cc2)coc2cc(O)cc(O)c12 [Genistein]	1.07 ± 0.17
Cc1cccc(CC(=O)N2CCc3c2ccc(-c2cn(C)c4ncnc(N)c24)c3F)n1	0.925 ± 0.19
CO[C@H]1/C=C/O[C@@]2(C)Oc3c(C)c(O)c4c(O)c(c(/C=N/N5CCN(C6CCCC6)CC5)c(O)c4c3C2=O)NC(=O)/C(C)=C\C=C\[C@H](C)[C@H](O)[C@@H](C)[C@@H](O)[C@@H](C)[C@H](OC(C)=O)[C@@H]1C [Rifapentine]	3.03 ± 0.37
S=c1nc[nH]c2nc[nH]c12 [6-Mercaptopurine (6-MP) Monohydrate]	1.21 ± 0.061
CC1=C(/C=C/C(C)=C/C=C/C(C)=C/C(=O)O)C(C)(C)CCC1 [Tretinoin]	0.923 ± 0.026
C#CCC(Cc1cnc2nc(N)nc(N)c2n1)c1ccc(C(=O)N[C@@H](CCC(=O)O)C(=O)O)cc1 (stereo partly drawn) [Pralatrexate]	1.43 ± 0.46
CCCC(CCC)C(=O)O [Divalproex Sodium]	0.742 ± 0.1
Nc1ncnc2c1c(-c1cnc3[nH]ccc3c1)nn2C1CCCC1	0.289 ± 0.034
Cc1ccc(C(=O)NCCCCCC(=O)Nc2ccccc2N)cc1	1.26 ± 0.13
CC(C)(C#N)c1ccc(N2C(=O)OCc3cnc4ccc(-c5cnc6ccccc6c5)cc4c32)cc1	1.01 ± 0.45
CCCCOc1c(C(=O)c2c(F)cc(C)cc2F)c[nH]c2nncc1-2	1.7 ± 0.11
CCOC(=O)NCCCC(=O)NCCc1ccccc1	0.748 ± 0.18
O=c1cc(N2CCOCC2)oc2c(-c3cccc4c3sc3ccccc34)cccc12	0.732 ± 0.4
C[C@@H]1CN(CC(=O)Nc2ccc3c(c2)Cc2cccc(-c4cc(=O)cc(N5CCOCC5)o4)c2S3)C[C@H](C)O1	0.516 ± 0.11
CCn1c(=O)c(-c2ccc(Cl)cc2Cl)cc2cnc(Nc3ccc(N4CCNCC4)c(F)c3)nc21	0.433 ± 0.12
